Hit rate of the full screen: of about 5,500 compounds, about 2,000 (36%) were called active. Roughly 18% stayed inconclusive and do not appear here. No stated cut-off is given here; in the data, active means normalized growth mostly below about 0.91 (no sharp cut-off); inconclusive means no clear call, values can overlap the other calls; inactive means mostly above about 0.92. The list shows a part of the results.
Assay: chemical genetic growth profiling, strain panel (AID 1159580);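 further: tested at 20 µM; growth read once vehicle control cultures reached saturation at 30 °C; 1 = growth at the plate median or of vehicle wells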
Settings: growth OD

Measured: normalized growth

CC(=O)Oc1ccc2c(c1)CCC1C2CC[C@@]2(C)C1CC[C@@H]2OC(C)=O (stereo not given in full)
active: S. cerevisiae deletion strains, locus YLR262C, strain YPT6 (second series), stronger effect = lower value 0.663
inactive: S. cerevisiae deletion strains, locus YJR075W, strain HOC1, stronger effect = lower value 0.957 | S. cerevisiae deletion strains, locus YKL009W, strain mrt4, stronger effect = lower value 0.956 | S. cerevisiae deletion strains, locus YKL068W, stronger effect = lower value 0.971 | S. cerevisiae deletion strains, locus YKL085W, strain MDH1 (second series), stronger effect = lower value 0.959 | S. cerevisiae deletion strains, locus YKL085W, strain MDH1, stronger effect = lower value 0.959 | S. cerevisiae deletion strains, locus YKL160W, strain elf1, stronger effect = lower value 1 | S. cerevisiae deletion strains, locus YKL190W, strain CNB1, stronger effect = lower value 0.961 | S. cerevisiae deletion strains, locus YKR001C, strain vps1, stronger effect = lower value 0.98 | S. cerevisiae deletion strains, locus YKR026C, strain gcn3, stronger effect = lower value 0.973 | S. cerevisiae deletion strains, locus YKR091W, strain srl3, stronger effect = lower value 0.99 | S. cerevisiae deletion strains, locus YLL001W, strain dnm1, stronger effect = lower value 0.96 | S. cerevisiae deletion strains, locus YLL026W, stronger effect = lower value 0.991 | S. cerevisiae deletion strains, locus YLL041C, strain sdh2, stronger effect = lower value 0.996 | S. cerevisiae deletion strains, locus YLR027C, strain aat2, stronger effect = lower value 0.997 | S. cerevisiae deletion strains, locus YLR039C, strain RIC1, stronger effect = lower value 0.838 | S. cerevisiae deletion strains, locus YLR058C, strain SHM2, stronger effect = lower value 0.968 | S. cerevisiae deletion strains, locus YLR102C, strain apc9, stronger effect = lower value 0.968 | S. cerevisiae deletion strains, locus YLR113W, strain HOG1, stronger effect = lower value 0.911 | S. cerevisiae deletion strains, locus YLR221C, strain rsa3, stronger effect = lower value 0.958 | S. cerevisiae deletion strains, locus YLR258W, strain gsy2, stronger effect = lower value 0.991 | S. cerevisiae deletion strains, locus YLR262C, strain YPT6, stronger effect = lower value 0.729 | S. cerevisiae deletion strains, locus YLR268W, strain sec22, stronger effect = lower value 0.986 | S. cerevisiae deletion strains, locus YLR320W, strain mms22, stronger effect = lower value 0.908 | S. cerevisiae deletion strains, locus YLR330W, strain CHS5, stronger effect = lower value 0.981 | S. cerevisiae deletion strains, locus YLR342W, strain FKS1 (second series), stronger effect = lower value 1.03 | S. cerevisiae deletion strains, locus YLR342W, strain FKS1, stronger effect = lower value 0.969 | S. cerevisiae deletion strains, locus YLR357W, strain rsc2, stronger effect = lower value 1 | S. cerevisiae deletion strains, locus YLR370C, strain arc18, stronger effect = lower value 0.977 | S. cerevisiae deletion strains, locus YLR371W, strain rom2, stronger effect = lower value 0.981 | S. cerevisiae deletion strains, locus YLR384C, strain iki3, stronger effect = lower value 0.985 | S. cerevisiae deletion strains, locus YLR418C, strain cdc73, stronger effect = lower value 0.963 | S. cerevisiae deletion strains, locus YML016C, strain PPZ1, stronger effect = lower value 0.974 | S. cerevisiae deletion strains, locus YML032C, strain rad52, stronger effect = lower value 0.974 | S. cerevisiae deletion strains, locus YML120C, strain ndi1, stronger effect = lower value 0.97 | S. cerevisiae deletion strains, locus YML124C, strain tub3, stronger effect = lower value 0.965 | S. cerevisiae deletion strains, locus YMR058W, strain fet3, stronger effect = lower value 1 | S. cerevisiae deletion strains, locus YMR078C, strain ctf18, stronger effect = lower value 0.964 | S. cerevisiae deletion strains, locus YMR125W, strain sto1, stronger effect = lower value 0.994 | S. cerevisiae deletion strains, locus YMR129W, stronger effect = lower value 0.989 | S. cerevisiae deletion strains, locus YMR205C, strain PFK2, stronger effect = lower value 0.947 | S. cerevisiae deletion strains, locus YMR223W, strain ubp8, stronger effect = lower value 0.984 | S. cerevisiae deletion strains, locus YMR231W, strain pep5, stronger effect = lower value 1.02 | S. cerevisiae deletion strains, locus YMR263W, strain SAP30, stronger effect = lower value 0.967 | S. cerevisiae deletion strains, locus YMR307W, strain GAS1, stronger effect = lower value 1.12 | S. cerevisiae deletion strains, locus YNL067W, strain RPL9B, stronger effect = lower value 0.957 | S. cerevisiae deletion strains, locus YNL071W, strain lat1, stronger effect = lower value 0.97 | S. cerevisiae deletion strains, locus YNL128W, strain TEP1, stronger effect = lower value 0.986 | S. cerevisiae deletion strains, locus YNL183C, strain NPR1, stronger effect = lower value 0.894 | S. cerevisiae deletion strains, locus YNL209W, strain ssb2, stronger effect = lower value 1.02 | S. cerevisiae deletion strains, locus YNL233W, strain BNI4, stronger effect = lower value 0.938 | S. cerevisiae deletion strains, locus YNL248C, strain rpa49, stronger effect = lower value 0.986 | S. cerevisiae deletion strains, locus YNL250W, strain rad50, stronger effect = lower value 0.972 | S. cerevisiae deletion strains, locus YNL271C, strain bni1, stronger effect = lower value 0.996 | S. cerevisiae deletion strains, locus YNL298W, strain CLA4, stronger effect = lower value 0.969 | S. cerevisiae deletion strains, locus YNL307C, strain MCK1, stronger effect = lower value 0.958 | S. cerevisiae deletion strains, locus YNL322C, strain KRE1 (second series), stronger effect = lower value 0.988 | S. cerevisiae deletion strains, locus YNR049C, strain mso1, stronger effect = lower value 0.99 | S. cerevisiae deletion strains, locus YNR052C, strain pop2, stronger effect = lower value 0.985 | S. cerevisiae deletion strains, locus YOL006C, strain TOP1, stronger effect = lower value 0.796 | S. cerevisiae deletion strains, locus YOL012C, strain htz1 1.06 | S. cerevisiae deletion strains, locus YOL147C, strain pex11, stronger effect = lower value 0.969 | S. cerevisiae deletion strains, locus YOR001W, strain rrp6, stronger effect = lower value 0.972 | S. cerevisiae deletion strains, locus YOR061W, strain CKA2, stronger effect = lower value 0.937 | S. cerevisiae deletion strains, locus YOR069W, strain VPS5, stronger effect = lower value 0.987 | S. cerevisiae deletion strains, locus YOR070C, strain gyp1, stronger effect = lower value 1.01 | S. cerevisiae deletion strains, locus YOR080W, strain dia2, stronger effect = lower value 1.02 | S. cerevisiae deletion strains, locus YOR083W, strain WHI5, stronger effect = lower value 0.936 | S. cerevisiae deletion strains, locus YOR106W, strain vam3, stronger effect = lower value 1.03 | S. cerevisiae deletion strains, locus YOR136W, strain idh2, stronger effect = lower value 0.982 | S. cerevisiae deletion strains, locus YOR144C, strain elg1, stronger effect = lower value 0.968 | S. cerevisiae deletion strains, locus YOR184W, strain ser1, stronger effect = lower value 0.906 | S. cerevisiae deletion strains, locus YOR231W, strain MKK1, stronger effect = lower value 0.923 | S. cerevisiae deletion strains, locus YOR265W, strain rbl2, stronger effect = lower value 0.992 | S. cerevisiae deletion strains, locus YOR270C, strain vph1, stronger effect = lower value 0.968 | S. cerevisiae deletion strains, locus YOR290C, strain snf2, stronger effect = lower value 0.968 | S. cerevisiae deletion strains, locus YOR316C, strain cot1, stronger effect = lower value 0.965 | S. cerevisiae deletion strains, locus YPL051W, strain arl3, stronger effect = lower value 1.01 | S. cerevisiae deletion strains, locus YPL055C, strain LGE1, stronger effect = lower value 0.838 | S. cerevisiae deletion strains, locus YPL078C, strain atp4, stronger effect = lower value 1.04 | S. cerevisiae deletion strains, locus YPL106C, strain sse1, stronger effect = lower value 1.03 | S. cerevisiae deletion strains, locus YPL240C, strain hsp82, stronger effect = lower value 1 | S. cerevisiae deletion strains, locus YPL241C, strain CIN2, stronger effect = lower value 0.972 | S. cerevisiae deletion strains, locus YPL256C, strain CLN2, stronger effect = lower value 0.924 | S. cerevisiae deletion strains, locus YPR119W, strain clb2, stronger effect = lower value 0.955 | S. cerevisiae deletion strains, locus YPR141C, strain kar3, stronger effect = lower value 0.97 | S. cerevisiae deletion strains, locus YPR163C, strain tif3, stronger effect = lower value 0.979 | S. cerevisiae deletion strains, locus YPR167C, strain met16, stronger effect = lower value 0.975 | S. cerevisiae deletion strains, strain wtn01, stronger effect = lower value 0.972 | S. cerevisiae strains, strain wild type, stronger effect = lower value 0.958

Reference: PubChem BioAssay AID1159580 (chemical genetic matrix, 2015)
